# Test results: ChEMBL document CHEMBL1201862, “PubChem BioAssay data set” (2004); call rule not given here
# Experiment: A High Throughput Confirmatory Assay used to Identify Novel Compounds that Inhibit Mycobacterium Tuberculosis in the absence of Glycerol using Purified and Synthesized Compounds (6).
# Format: functional
row,Structure (SMILES),IC90
1,COc1c(N2CCNC(C)C2)c(F)cc2c(=O)c(C(=O)O)cn(C3CC3)c12 (centres undefined),> 170 nM (active)
2,CC[N+](C)(CC)CCCCOc1ccc2c(c1)C(=O)c1cc(OCCCC[N+](C)(CC)CC)ccc1-2,> 2700 nM (active)
3,CC(C)/N=c1\cc2n(-c3ccc(Cl)cc3)c3ccccc3nc-2cc1Nc1ccc(Cl)cc1,> 230 nM (active)
4,CO[C@H]1/C=C/O[C@@]2(C)Oc3c(C)c(O)c4c(O)c(c(C=NN5CCN(C)CC5)c(O)c4c3C2=O)NC(=O)/C(C)=C\C=C\[C@H](C)[C@H](O)[C@@H](C)[C@@H](O)[C@@H](C)[C@H](OC(C)=O)[C@@H]1C,> 20 nM (active)
